Z-score and composite z-score data for 14 compounds are collected here from PubChem BioAssay.

Assay [1] can be described thus: E. coli DRC41 culture turbidity changes, primary screen, E. coli filamentation inducer project, strain DRC41, OD650, 48 h (AID 1152).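 Note: E. coli MC1000 strain DRC41 lacking acrAB efflux pump and sulA.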 To be noted: E. coli DRC41 (acrAB sulA), higher = more signal, called active from +8 up or from −8 down.
The nature of assay [2]: small-molecule binders of probe aLefty1, primary screen, biochemical, small-molecule microarray, 635/667 nm fluorescence (AID 1153).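 Note: score merges spot fluorescence with signal-to-noise ratio from the scanned slide images.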 The settings on record: higher = more signal.
A short description of assay [3]: PSAC antagonists in infected red cells, primary screen, cell-based, P. falciparum Indochina, OD700, 1 h (AID 1154). The settings on record: P. falciparum Indochina infected RBC osmotic lysis, higher = more signal, called active from +8 up or from −8 down.
The nature of assay [4]: PSAC antagonists in infected red cells, primary screen, cell-based, P. falciparum Indochina, OD700, 2 h (AID 1155).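 Note: lysis reports solute entry through the parasite surface anion channel PSAC; channel blockers reduce lysis of infected cells.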 To be noted: P. falciparum Indochina infected erythrocytes, osmotic lysis OD700; higher = more signal, called active from +8 up or from −8 down.
Assay [5] is described as follows: osmotic lysis modulators in infected erythrocytes, primary screen, PSAC antagonist project, cell-based, P. falciparum Indochina, OD700, 3 h (AID 1156). To be noted: higher = more signal, called active from +8 up or from −8 down.
Assay [6] in a line: PSAC antagonists in infected red cells, primary screen, cell-based, P. falciparum Indochina, OD700, 18 h (AID 1157). The settings on record: P. falciparum Indochina infected erythrocytes, osmotic lysis OD700, 18 h; higher = more signal, called active from +8 up or from −8 down.
The nature of assay [7]: modulators of S6 phosphorylation in cells, primary screen, cell-based, A549, cytoblot, luminescence, serum-stimulated (AID 1158).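 Note: serum-stimulated A549 lung adenocarcinoma cells; signal is phosphorylated S6 detected by cytoblot immunostaining with HRP secondary.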 The settings on record: A549 phospho-S6 cytoblot, 5 h, higher = more signal.
The target in assay [8] is NADPH oxidase 2 (Homo sapiens) (UniProt P04839). Kind of assay: NOX2-dependent H2O2 signal modulators, primary screen, NOX inhibitor project, cell-based, HEK293-NOX2, PMA-stimulated, Amplex Red fluorescence (AID 1159). Note: test concentration not given here. To be noted: 45 min, higher = more signal, called active from +8 up or from −8 down.
For assay [9], the target named is NADPH oxidase 4 (Homo sapiens) (UniProt Q9NPH5). Kind of assay: NOX4-dependent H2O2 signal modulators, primary screen, NOX inhibitor project, cell-based, HEK293-NOX4, tetracycline-induced, Amplex Red fluorescence (AID 1160). The settings on record: 45 min, higher = more signal, called active from +8 up or from −8 down.
In assay [10] the target is NADPH oxidase 5 (Homo sapiens) (UniProt Q96PH1). Description: NOX5-dependent H2O2 signal modulators, primary screen, NOX inhibitor project, cell-based, HEK293-NOX5, Amplex Red fluorescence (AID 1161). To be noted: HEK293-NOX5, ionomycin, 45 min, higher = more signal.

Structures are written as SMILES. Calls of active or inactive are those of the source.

Sequence of NADPH oxidase 5 (Homo sapiens) (Q96PH1 whole entry, looked up): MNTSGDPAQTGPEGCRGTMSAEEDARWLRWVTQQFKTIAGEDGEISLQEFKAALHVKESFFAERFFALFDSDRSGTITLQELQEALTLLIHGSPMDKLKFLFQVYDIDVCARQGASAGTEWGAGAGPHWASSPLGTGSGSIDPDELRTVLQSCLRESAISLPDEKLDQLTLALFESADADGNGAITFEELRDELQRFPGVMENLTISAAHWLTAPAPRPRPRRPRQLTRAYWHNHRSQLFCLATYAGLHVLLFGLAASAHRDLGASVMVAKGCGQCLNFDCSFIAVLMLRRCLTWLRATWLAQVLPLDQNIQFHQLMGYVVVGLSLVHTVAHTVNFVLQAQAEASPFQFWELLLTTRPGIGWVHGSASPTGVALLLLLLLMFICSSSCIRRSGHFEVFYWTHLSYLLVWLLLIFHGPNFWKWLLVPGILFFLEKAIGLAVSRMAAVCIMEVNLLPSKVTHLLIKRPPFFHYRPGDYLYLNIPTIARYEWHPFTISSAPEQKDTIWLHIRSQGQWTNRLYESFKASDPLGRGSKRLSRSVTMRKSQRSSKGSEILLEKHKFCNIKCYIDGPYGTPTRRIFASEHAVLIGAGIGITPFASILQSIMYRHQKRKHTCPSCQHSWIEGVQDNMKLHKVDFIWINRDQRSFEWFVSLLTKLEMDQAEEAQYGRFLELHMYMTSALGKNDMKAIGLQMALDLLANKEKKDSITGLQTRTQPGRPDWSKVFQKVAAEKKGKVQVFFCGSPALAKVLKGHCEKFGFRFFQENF
Sequence of NADPH oxidase 2 (Homo sapiens) (P04839 whole entry, looked up): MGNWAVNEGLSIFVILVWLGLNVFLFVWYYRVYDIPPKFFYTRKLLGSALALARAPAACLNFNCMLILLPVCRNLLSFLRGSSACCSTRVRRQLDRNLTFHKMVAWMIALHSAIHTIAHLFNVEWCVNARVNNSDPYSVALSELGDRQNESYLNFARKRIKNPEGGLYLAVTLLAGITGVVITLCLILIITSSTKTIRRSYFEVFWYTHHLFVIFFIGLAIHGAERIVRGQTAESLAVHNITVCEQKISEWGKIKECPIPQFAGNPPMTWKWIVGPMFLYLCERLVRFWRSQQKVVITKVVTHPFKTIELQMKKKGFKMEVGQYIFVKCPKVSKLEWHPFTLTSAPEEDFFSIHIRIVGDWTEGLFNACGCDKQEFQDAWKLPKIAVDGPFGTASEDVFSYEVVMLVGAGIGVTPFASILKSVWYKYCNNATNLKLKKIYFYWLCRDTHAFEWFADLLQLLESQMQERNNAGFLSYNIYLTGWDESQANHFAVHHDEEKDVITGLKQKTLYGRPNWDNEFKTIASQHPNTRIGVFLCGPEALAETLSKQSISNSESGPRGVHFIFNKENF
Sequence of NADPH oxidase 4 (Homo sapiens) (Q9NPH5 whole entry, looked up): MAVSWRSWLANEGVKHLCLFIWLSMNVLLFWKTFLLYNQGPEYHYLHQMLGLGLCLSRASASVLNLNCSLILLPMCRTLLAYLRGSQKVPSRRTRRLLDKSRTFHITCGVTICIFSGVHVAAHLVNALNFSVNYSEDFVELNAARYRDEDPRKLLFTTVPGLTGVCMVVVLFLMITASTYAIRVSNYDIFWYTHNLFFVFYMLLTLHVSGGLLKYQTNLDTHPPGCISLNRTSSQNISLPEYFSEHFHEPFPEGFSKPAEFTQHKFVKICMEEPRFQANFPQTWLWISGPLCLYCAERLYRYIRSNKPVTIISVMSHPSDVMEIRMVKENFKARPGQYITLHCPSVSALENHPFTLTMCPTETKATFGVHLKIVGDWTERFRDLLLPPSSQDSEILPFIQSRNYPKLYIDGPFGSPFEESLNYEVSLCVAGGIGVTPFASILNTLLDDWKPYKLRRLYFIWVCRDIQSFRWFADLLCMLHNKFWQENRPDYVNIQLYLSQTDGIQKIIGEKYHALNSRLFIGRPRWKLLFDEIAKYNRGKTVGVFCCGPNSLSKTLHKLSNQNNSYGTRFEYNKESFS

Turning to `C=C[C@@H](O)[C@H]1CC(c2ccccc2)=NO1`, the z-score is 1.07 (inactive) in assay [1]; 16 (active) in [3]; 1.82 (inactive) in [4]; -0.112 (inactive) in assay [5]; 0.477 (inactive) in assay [6]; -0.194 in [7]. Besides, the z-score is -0.671 (inactive) in assay [8], -0.0807 (inactive) in [9] and 0.344 in assay [10]. Further, the composite z-score in assay [2] worked out at 0.0557.

For `CCCCC(O)C1C=CC2C(=O)N(Cc3ccccc3)C(=O)C2N1n1cnnc1` (stereo not given), the z-score is -1.18 (inactive) in assay [1]; 0.706 (inactive) in assay [3]; -1.16 (inactive) in assay [4]; 0.662 (inactive) in assay [5]; -1.85 (inactive) in assay [6]; 1.99 in assay [7]. For the same compound, the results for the z-score in assay [8], in assay [9] and in assay [10] were -3.33 (inactive), -2.04 (inactive) and -3.3, respectively. Also, the composite z-score in [2] is 0.574.

For `CC1(C)[C@@H]2CC(C(O)C3C=CC4C(=O)N(c5ccccc5)C(=O)C4N3Nc3ccccc3F)=C[C@@H]1C2` (stereo not given in full), the z-score in [1] is 0.446 (inactive); in assay [3], 1.83 (inactive); in assay [4] it was 0.194 (inactive); in assay [5], -1.57 (inactive); in [6], -0.786 (inactive); in assay [7], 0.586. In addition, the z-score was 0.318 (inactive) in [8], 0.0669 (inactive) in assay [9] and -0.156 in assay [10]. The compound also yielded a composite z-score in [2] of 0.43.

For the compound `CCOC(=O)C[C@H]1[C@H](OC(=O)c2cc3ccccc3oc2=O)[C@@H](NC(=O)c2ccc3ccccc3n2)c2cc(OCCCO)ccc2N1C(=O)c1ccc2ccccc2n1`, the z-score is 1.03 (inactive) in assay [1]; 10.8 (active) in assay [3]; 1.56 (inactive) in assay [4]; 1.25 (inactive) in assay [5]; 0.647 (inactive) in [6]; -0.112 in [7]. Moreover, the z-score in assay [8] was 0.786 (inactive); in [9], 0.715 (inactive); in assay [10] it was 2.28. The composite z-score in assay [2] worked out at 0.174.

`COc1ccc([Si](C)(C)[C@@H]2[C@@H](CCO)O[C@]3(C(=O)N(Cc4ccccc4)c4ccc(N5CCCCC5=O)cc43)[C@H]2C)cc1`: the z-score is 2.13 (inactive) in assay [1]; 3.59 (inactive) in assay [3]; 1.19 (inactive) in assay [4]; -0.121 (inactive) in assay [5]; 0.231 (inactive) in assay [6]; 0.863 in [7]. Further, the z-score in assay [8] is -0.421 (inactive); in assay [9], -0.278 (inactive); in [10], 1.37. For the same compound, in assay [2], the composite z-score is 0.0984.

With `COCCCNC(=O)[C@@]1(Cc2ccccc2CN=[N+]=[N-])N=C(c2ccc(OCCCO)cc2)O[C@H]1c1ccccc1N=[N+]=[N-]`, the z-score in [1] was 2.51 (inactive); in assay [3], 36.4 (active); in [4] it was 30.8 (active); in [5], 2.72 (inactive); in assay [6] it was 3.1 (inactive); in assay [7], -0.0478. Also, the figures for the z-score in [8], in [9] and in assay [10] were 0.0139 (inactive), 1.3 (inactive) and -1.31, respectively. In assay [2], the composite z-score came out at 0.0643.

As to `COCCOC(=O)N1C(=O)[C@@]2(c3cc(C#CC4(O)CCCCCC4)ccc31)[C@H](C(=O)N1CCc3cc(OC)c(OC)cc3C1)[C@H]1C(=O)O[C@H](c3ccccc3)[C@H](c3ccccc3)N1[C@@H]2c1ccccc1OCCO`, the z-score is 0.803 (inactive) in assay [1]; 1.39 (inactive) in assay [3]; 1.15 (inactive) in [4]; 0.496 (inactive) in [5]; 0.655 (inactive) in assay [6]; -0.0095 in assay [7]. Besides, the z-score was 2.73 (inactive) in assay [8], -0.879 (inactive) in assay [9] and 0.554 in assay [10]. The composite z-score in assay [2] was determined as 0.496.

For `COC(=O)[C@@]1(Cc2ccccc2)[C@H]2c3cc(C(=O)N(C)C)n(Cc4ccc(O)c(OC)c4)c3C[C@H]2CN1C(=O)c1ccccc1`, the z-score in assay [1] was -0.404 (inactive); in assay [3], 2.41 (inactive); in [4], -0.214 (inactive); in assay [5], 0.158 (inactive); in assay [6] it was -1.32 (inactive); in [7] it was 1.67. For the same compound, the z-score is -4.69 (inactive) in assay [8], -6.03 (inactive) in [9] and -6.08 in assay [10]. Besides, the composite z-score in assay [2] amounted to 0.774.

For `COC(=O)[C@]1(Cc2ccccc2N=[N+]=[N-])N=C(c2ccc(OCCCO)cc2)O[C@@H]1c1ccccc1`, the z-score in [1] was 0.738 (inactive); in assay [3], 28.2 (active); in assay [4] it was 27.2 (active); in assay [5], 1.06 (inactive); in assay [6], 7.41 (inactive); in assay [7], 0.777. The z-score in assay [8] was -1.49 (inactive); in assay [9], -0.013 (inactive); in assay [10] it was -1.12. The same compound showed a composite z-score in assay [2] of -0.111.

On to `COCCOC(=O)N1C(=O)[C@@]2(c3cc(C#CCC(C(=O)OC)C(=O)OC)ccc31)[C@H](c1ccc(OCCO)cc1)N1[C@H](c3ccccc3)[C@H](c3ccccc3)OC(=O)[C@H]1[C@@H]2C(N)=O`, for which the z-score in assay [1] is -0.361 (inactive); in assay [3], 5.25 (inactive); in assay [4] it was 1.58 (inactive); in assay [5], 0.478 (inactive); in assay [6], 0.59 (inactive); in [7] it was 0.702. Further, the z-score in [8] is 2.17 (inactive); in assay [9] it was 0.988 (inactive); in assay [10], 0.717. The compound further showed a composite z-score in [2] of -0.147.

As for `Cc1ccc(C(C)CC(O)C2C=CC3C(=O)N(Cc4ccccc4)C(=O)C3N2n2cnnc2)o1` (stereo not given), the z-score is -1.44 (inactive) in [1]; 2.31 (inactive) in assay [3]; 0.793 (inactive) in [4]; 0.809 (inactive) in [5]; 0.709 (inactive) in assay [6]; -0.63 in assay [7]. Besides, the z-score was -0.168 (inactive) in assay [8], -1.78 (inactive) in assay [9] and -2.17 in assay [10]. Also, in [2], the composite z-score is 1.21.

As to `CCN(CC)c1ccc(N2CC=CC34O[C@@H]5/C=C\CCCOC(=O)C5[C@H]3C(=O)N(CCCCCCO)[C@@H]4C2=O)cc1` (stereo not given in full), the z-score in [1] is 1.75 (inactive); in [3], 1.78 (inactive); in assay [4], -0.475 (inactive); in [5] it was 0.625 (inactive); in [6], -0.354 (inactive); in assay [7], 1.66. In addition, the z-score in assay [8] was 0.274 (inactive); in assay [9], 0.275 (inactive); in [10] it was 1.36. The compound further returned a composite z-score in [2] of 0.135.

For `COC(=O)[C@@]1(Cc2ccccc2)[C@H]2c3cc(C(=O)N4CCCC4)n(CCO)c3C[C@H]2CN1C(=O)c1ccccc1`, the z-score in [1] was -0.258 (inactive); in assay [3] it was 0.0574 (inactive); in assay [4], -0.644 (inactive); in [5] it was -0.513 (inactive); in [6] it was -1.61 (inactive); in [7], 1.33. For the same compound, the z-score was 0.661 (inactive) in assay [8], -0.517 (inactive) in assay [9] and -2.49 in assay [10]. Also, the composite z-score in assay [2] was found to be 1.89.

For the compound `C=C(COC)/C(=C/C[C@@H](OC(=O)c1ccncc1)c1cccc(OCCO)c1)c1cc(C(=O)OC)ccc1OC`, the z-score in assay [1] was 0.701 (inactive); in assay [3], 8.82 (active); in [4], 4.64 (inactive); in [5], -3.3 (inactive); in assay [6], 1.53 (inactive); in [7], -0.88. For the same compound, the results for the z-score in [8], in [9] and in [10] were -3.02 (inactive), -0.817 (inactive) and -1.23, respectively. The compound also yielded a composite z-score in assay [2] of 0.0698.
